# Measured values published in paper PMC11062922 (Nature Chemical Biology, 2023).
# Where two headings read alike, the source gives them in different places.
# Legend:
# Parameters in all cases: species or system human, MV4-11 + K-562 + COLO205 + SK-N-BE2 + OVCAR-8
# [1] = system: GSK3A; conditions: read-out: apparent Kd, compound concentrations: 100 nM and 1000 nM (sheet 'Samples'), n = 1
# [2] = system: GSK3B; conditions: read-out: apparent Kd, compound concentrations: 100 nM and 1000 nM (sheet 'Samples'), n = 1
# [3] = system: PRKCA; conditions: read-out: apparent Kd; compound concentrations: 100 nM and 1000 nM (sheet 'Samples'), CATDS: 0.4123063070702; n = 1
# [4] = system: PRKCB; conditions: read-out: apparent Kd; compound concentrations: 100 nM and 1000 nM (sheet 'Samples'), CATDS: 0.195628585726322; n = 1
# [5] = system: PRKCD; conditions: read-out: apparent Kd; compound concentrations: 100 nM and 1000 nM (sheet 'Samples'), CATDS: 0.18341156503501599; n = 1
# [6] = system: PRKCI; conditions: read-out: apparent Kd; compound concentrations: 100 nM and 1000 nM (sheet 'Samples'), CATDS: 6.3639374568516094E-2; n = 1
# [7] = system: PRKCQ; conditions: read-out: apparent Kd; compound concentrations: 100 nM and 1000 nM (sheet 'Samples'), CATDS: 0.13479681678754199; n = 1
# [8] = system: RPS6KA6; conditions: read-out: apparent Kd; compound concentrations: 100 nM and 1000 nM (sheet 'Samples'), CATDS: 9.8162959720225998E-2; n = 1
# [9] = system: RPS6KB1; conditions: read-out: apparent Kd; compound concentrations: 100 nM and 1000 nM (sheet 'Samples'), CATDS: 7.7658945876463797E-2; n = 1
# [10] = system: MAPKAPK2; conditions: read-out: apparent Kd; compound concentrations:100 nM and 1000 nM (sheet 'Samples'); n = 1
# [11] = system: MDN1; conditions: read-out: apparent Kd, n = 1
# [12] = system: MYLK3; conditions: read-out: apparent Kd; compound concentrations:100 nM and 1000 nM (sheet 'Samples'); n = 1
# [13] = system: NQO2; conditions: read-out: apparent Kd; compound concentrations:100 nM and 1000 nM (sheet 'Samples'); n = 1
# [14] = system: SMC4; conditions: read-out: apparent Kd; compound concentrations:100 nM and 1000 nM (sheet 'Samples'); n = 1
# [15] = system: HCK; conditions: read-out: apparent Kd; compound concentrations: 100 nM and 1000 nM (sheet 'Samples'), CATDS: 0.18431163144464899; n = 1
# [16] = system: MAPK14; conditions: read-out: apparent Kd; compound concentrations: 100 nM and 1000 nM (sheet 'Samples'), CATDS: 0.18472106160443499; n = 1
# [17] = system: RET; conditions: read-out: apparent Kd; compound concentrations: 100 nM and 1000 nM (sheet 'Samples'), CATDS: 0.22274296302997099; n = 1
# [18] = system: YES1; conditions: read-out: apparent Kd; compound concentrations: 100 nM and 1000 nM (sheet 'Samples'), CATDS: 0.26066512285863302; n = 1
# [19] = system: HSP90AA1; conditions: read-out: apparent Kd; compound concentrations: 100 nM and 1000 nM (sheet 'Samples'), CATDS: 0.146358991547622; n = 1
# [20] = system: HSP90B1; conditions: read-out: apparent Kd, compound concentrations: 100 nM and 1000 nM (sheet 'Samples'), n = 1
# [21] = system: HSPE1; conditions: read-out: apparent Kd, compound concentrations: 100 nM and 1000 nM (sheet 'Samples'), n = 1
# [22] = system: PGK1; conditions: read-out: apparent Kd, compound concentrations: 100 nM and 1000 nM (sheet 'Samples'), n = 1
# [23] = system: PKM; conditions: read-out: apparent Kd, compound concentrations: 100 nM and 1000 nM (sheet 'Samples'), n = 1
# [24] = system: PIK3CA; conditions: read-out: apparent Kd; compound concentrations: 100 nM and 1000 nM (sheet 'Samples'), CATDS: 0.37756355389393098; n = 1
# [25] = system: PIK3CD; conditions: read-out: apparent Kd; compound concentrations: 100 nM and 1000 nM (sheet 'Samples'), CATDS: 0.43898083182903402; n = 1
# [26] = system: PIM2; conditions: read-out: apparent Kd; compound concentrations: 100 nM and 1000 nM (sheet 'Samples'), CATDS: 0.17072245355379401; n = 1
# [27] = system: PIK3C3; conditions: read-out: apparent Kd; compound concentrations: 100 nM and 1000 nM (sheet 'Samples'), CATDS: 0.26990158235455203; n = 1
# [28] = system: PIK3CB; conditions: read-out: apparent Kd; compound concentrations: 100 nM and 1000 nM (sheet 'Samples'), CATDS: 0.57413084763850397; n = 1
# [29] = system: RAN; conditions: read-out: apparent Kd; compound concentrations: 100 nM and 1000 nM (sheet 'Samples'), CATDS: 0.17121500690258801; n = 1
smiles,measurement,setting,value
Cl.Cn1cc(C2=C(c3ccc(N)cc3)C(=O)NC2=O)c2ccccc21 [RO0317373-001],potency estimated from few doses,[1]; CATDS: 1,866 nM
Cl.Cn1cc(C2=C(c3c4n(c5ccccc35)CCC(CN)C4)C(=O)NC2=O)c2ccccc21 (stereo not shown) [RO0318425-001],potency estimated from few doses,[1]; CATDS: 7.9505519232768704E-2,383 nM
same,potency estimated from few doses,[2]; CATDS: 0.10826194795631,122 nM
same,potency estimated from few doses,[3],8.81 nM
same,potency estimated from few doses,[4],30 nM
same,potency estimated from few doses,[5],34.1 nM
same,potency estimated from few doses,[6],1630 nM
same,potency estimated from few doses,[7],67.5 nM
same,potency estimated from few doses,[8],167 nM
same,potency estimated from few doses,[9],429 nM
Cn1cc(C2=C(c3c4n(c5ccccc35)CCN(C(N)=S)C4)C(=O)NC2=O)c2ccccc21 [RO0319377-000],potency estimated from few doses,[2]; CATDS: 0.32462654335000002,259 nM
same,potency estimated from few doses,[10],1830 nM
same,potency estimated from few doses,[11]; compound concentrations:100 nM and 1000 nM (sheet 'Samples'),1470 nM
same,potency estimated from few doses,[12],1640 nM
same,potency estimated from few doses,[13],1550 nM
same,potency estimated from few doses,[14],2130 nM
Cc1nnc(-c2ccc3occ(-c4ccc(S(C)=O)cc4)c3c2)[nH]1 (stereo not shown) [TPKI-85],potency estimated from few doses,[2]; CATDS: 0.41063798470662799,861 nM
COc1cccc(C2=C(c3cn(C)c4ccccc34)C(=O)NC2=O)c1 [RO0318649-000],potency estimated from few doses,[2]; CATDS: 0.44424601969869798,1340 nM
COc1cc(Nc2nccc(-c3c(-c4cccc(NC(=O)c5c(F)cccc5F)c4)nn4ccccc34)n2)cc(OC)c1OC [GSK323521A],potency estimated from few doses,[15],1570 nM
same,potency estimated from few doses,[16],1560 nM
same,potency estimated from few doses,"[11]; compound concentrations: 100 nM and 1000 nM (sheet 'Samples'), CATDS: 0.171379045218121",1860 nM
same,potency estimated from few doses,[17],1070 nM
same,potency estimated from few doses,[18],812 nM
Cn1cc(C2=C(c3ccccc3C(F)(F)F)C(=O)NC2=O)c2ccccc21 [RO0317717-000],potency estimated from few doses,[19],1690 nM
same,potency estimated from few doses,[20]; CATDS: 0.15036452413929899,1530 nM
same,potency estimated from few doses,[21]; CATDS: 0.26644464467786899,337 nM
same,potency estimated from few doses,[22]; CATDS: 0.56711536004942897,87.1 nM
same,potency estimated from few doses,[23]; CATDS: 0.16665150952337399,1090 nM
COc1ccc(Nc2nccc(N3CCC(NC(=O)c4cc5ccccc5s4)C3)n2)cc1 (stereo not shown) [GSK1379738A],potency estimated from few doses,[20]; CATDS: 0.19171870490815801,1350 nM
same,potency estimated from few doses,[24],248 nM
same,potency estimated from few doses,[25],190 nM
same,potency estimated from few doses,[26],2150 nM
O=c1cc(N2CCOCC2)nc2n(Cc3cccc(Cl)c3Cl)c3ccccc3n12 [GSK2299009A],potency estimated from few doses,[20]; CATDS: 0.28143783483282298,1040 nM
same,potency estimated from few doses,[27],1170 nM
same,potency estimated from few doses,[28],251 nM
O=C(Nc1ccccc1F)NC1CCN(c2ccnc(Nc3ccc(F)cc3)n2)C1 (stereo not shown) [GSK1379722A],potency estimated from few doses,[20]; CATDS: 1,875 nM
Cn1cc(C2=C(c3cn(C)c4ccccc34)C(=O)NC2=O)c2ccccc21 [RO0317208-000],potency estimated from few doses,[21]; CATDS: 0.26304172030338102,475 nM
same,potency estimated from few doses,[22]; CATDS: 0.76516694172770505,47 nM
same,potency estimated from few doses,[23]; CATDS: 0.19798813046119201,1120 nM
same,potency estimated from few doses,[29],1970 nM
